INS promoter inh = inhibitors of insulin promoter-driven GFP, primary screen, imaging, TRM-6 cells (human fetal islet line), eGFP reporter, cell count; AID 1273, 2008; inhibition, % at 2 µM; reporter expression induced with tamoxifen; 130,000 tested, 0.9% active;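 active = inhibition above the mean plus 3 SD, with well images judged a real hit on visual review, cut at about 60% in these data, passing the limit was not always enough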
S1P3 antagonist = S1P3 receptor antagonists, primary screen, cell-based. Sphingosine 1-phosphate receptor 3 (Homo sapiens), Q99500. CHO S1P3 NFAT-BLA reporter, FRET fluorescence, antagonist mode. inhibition, % at 4.98 µM. 170,000 tested, 0.27% active;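 active = inhibition above the plate cutoff, the mean inhibition of test wells on that plate plus 3 SD, cut at about 28% in these data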;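 also: cells challenged with S1P at its EC80 of 0.8 µM; blue over green emission ratio from cleaved BLA substrate after 4 h stimulation; 0% = S1P-stimulated wells and 100% = unstimulated DMSO-only wells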
EP2 mod = EP2 receptor modulators, cAMP readout, primary screen, cell-based, HTRF cAMP, PGE2 stimulation; EP2-expressing cells, cAMP HTRF FRET, PGE2 co-stimulation; 260,000 tested, 0.83% active; AID 940, 2007; induction, % at 25 µM;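 active = compounds whose cAMP rise, as percent of the full-agonist control response, exceeds 60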;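 also: rat C6 glioma line stably carrying human EP2 under a CMV promoter; the protocol text gives 20 µM as final concentration; 100% = response of wells given 1 µM PGE2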
Target sequence (P43116 whole entry, looked up): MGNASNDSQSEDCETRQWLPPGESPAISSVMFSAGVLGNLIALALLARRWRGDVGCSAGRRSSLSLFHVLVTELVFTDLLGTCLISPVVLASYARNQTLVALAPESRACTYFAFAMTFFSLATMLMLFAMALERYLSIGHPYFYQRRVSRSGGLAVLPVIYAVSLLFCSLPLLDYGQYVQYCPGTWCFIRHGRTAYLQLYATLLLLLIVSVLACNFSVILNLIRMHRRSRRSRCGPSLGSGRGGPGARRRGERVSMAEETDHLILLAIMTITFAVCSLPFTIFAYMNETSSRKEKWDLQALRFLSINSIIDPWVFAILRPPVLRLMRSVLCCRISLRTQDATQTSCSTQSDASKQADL
S1P4 antagonist = S1P4 receptor antagonists, primary screen, cell-based; AID 1510, 2009; S1P4-expressing cells, antagonist mode, reporter read-out; inhibition, % at 4.98 µM; Sphingosine 1-phosphate receptor 4 (Homo sapiens), O95977; 220,000 tested, 0.26% active; in the data active = inhibition above about 29%;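 also: 0% = wells stimulated with agonist and 100% = vehicle wells without agonist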
S1P4 agonist = S1P4 receptor agonists, primary screen, cell-based. 220,000 tested, 0.35% active. S1P4-expressing cell line, agonist reporter assay. Sphingosine 1-phosphate receptor 4 (Homo sapiens), O95977. AID 1509, 2009. activation, % at 4.98 µM; in the data active = activation above about 11%;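 also: 0% = DMSO vehicle and 100% = reference agonist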
EP2 antag = human EP2 receptor antagonists, primary screen, TR-FRET cAMP, C6 glioma cells; C6 glioma cells expressing human EP2; cells stimulated with saturating PGE2; Prostaglandin E2 receptor EP2 subtype (Homo sapiens), P43116; inhibition, % at 25 µM; 260,000 tested, 0.52% active;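 active = percent inhibition above 40 after rounding to a whole number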;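 also: rat C6 glioma host cells with rolipram phosphodiesterase inhibitor present; the protocol text gives 20 µM as final concentration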
Starred values were filed as active, the others as inactive; . = no result shown. Rows were chosen to be rich in hits. Some 2.4% of all compounds tested hit in one or more screens of this group.

SMILES	INS promoter inh	S1P3 antagonist	EP2 mod	S1P4 antagonist	S1P4 agonist	EP2 antag
O=C(CN1CCN(CC(=O)Nc2ccccc2C(F)(F)F)CC1)Nc1ccccc1F	84.6*	-4.2	-3.8	-6.2	-0.1	13.8
Cc1cc(C)c(NC(N)=S)c(C)c1	.	-3.5	-5.9	10.3	0.2	4.2
CCOC(=O)N1CCN(C(=O)c2ccc3nc(C)sc3c2)CC1	71.4*	-4.0	13.0	-8.5	-1.6	7.1
CC(=O)CSc1ncnc2c1oc1ccccc12	36.4	-14.3	62.5*	-17.6	0.2	15.5
Cc1c(Cl)cccc1-n1c(SCC(=O)NCc2cccs2)nnc1-c1ccncc1	91.2*	.	-3.2	2.5	-1.5	4.3
CC(C)n1c(=O)n(CC(=O)N2CCc3ccccc32)c2cccnc21	.	.	-1.9	.	.	2.2
CCOC(=O)c1cccc2c1-c1ccccc1/C2=N/O	.	-21.6	46.2	-2.0	1.1	19.1
CCC(NC(=O)NCc1ccccc1)(C(F)(F)F)C(F)(F)F	71.4*	-0.9	-1.4	-5.6	4.0	3.7
COc1ccccc1/C=C/C=N/NC(=O)CCn1cnc2ccccc21	.	4.1	-46.6	-4.5	0.9	11.4
C[C@@]1(CO)[C@H](O)CC[C@]2(C)[C@@H]1CC[C@H]1C[C@H]3C[C@]12CC[C@@]3(O)COC(=O)CN	.	.	-3.4	.	.	51.7*
O=C(Cn1cnc([N+](=O)[O-])n1)NCCC1=CCCCC1	.	.	14.8	.	.	6.4
CC(NC(=O)/C(C#N)=C/c1ccc(Cl)c([N+](=O)[O-])c1)c1ccccc1 (stereo unspecified)	.	-14.1	-15.1	6.0	0.1	68.7*
CCOc1cc2c(cc1CN(Cc1ccc3c(c1)OCO3)CC(C)O)OCO2 (stereo unspecified)	.	.	0.4	.	.	4.7
CCCSc1nc2c(c(=O)[nH]c(=O)n2C)n1CCC	.	.	40.7	.	.	5.2
C[C@]1(c2ccccc2)O[C@@H]2C[C@H]3[C@@H]4CCC5=CC(=O)C=C[C@@]5(C)[C@@]4(F)[C@H](O)C[C@]3(C)[C@]2(C(=O)CO)O1	.	.	1.6	.	.	51.4*
CCSc1nc2sc3c(c2c(=O)n1C)CCCC3	.	.	60.8*	.	.	6.8
CCOC(=O)c1cnc(SC)nc1Nc1cccc2ccccc12	12.5	.	61.6*	-7.4	1.7	6.3
COc1ccc(N2CCN(C(=O)CCCn3c(=O)[nH]c4cc(Cl)ccc4c3=O)CC2)cc1	74.2*	.	-0.4	-10.0	-1.7	14.1
CC(C)C(C(=O)NCc1ccco1)N(C(=O)CNS(=O)(=O)c1ccccc1)c1ccccc1 (stereo unspecified)	.	-0.1	10.2	4.1	-2.0	6.2
CC1Cc2ccccc2N1C(=O)CCSc1nc(-c2ccc3c(c2)OCO3)cc(C(F)(F)F)n1 (stereo unspecified)	.	.	-31.6	.	.	7.7
CCN(CC)C(=O)c1cc(Cl)ccc1NC(=O)c1ccco1	.	-2.2	-22.9	-3.9	0.7	9.2
COc1ccc(-n2c(COc3ccc(C)cc3)nnc2SCc2ccc(C#N)cc2)cc1	-35.3	.	25.0	-7.1	-1.1	1.0
Cc1cc2nc[nH]c2cc1[N+](=O)[O-]	41.2	-1.2	-6.8	-12.7	0.6	5.7
CC(=O)C1=C(C)NC(SCC(=O)c2ccc(Cl)cc2)=C(C#N)C1c1ccco1 (stereo unspecified)	-71.4	23.4	-1.5	6.0	1.6	5.0
O=C(O)c1cccc(N2C(=O)c3ccc4c5c(ccc(c35)C2=O)C(=O)N(c2cccc(C(=O)O)c2)C4=O)c1	.	9.6	27.8	-15.5	0.8	2.0
SMILES	INS promoter inh	S1P3 antagonist	EP2 mod	S1P4 antagonist	S1P4 agonist	EP2 antag
CC(=O)c1nnn(-c2c(F)cccc2F)c1C	.	-12.2	15.7	1.4	0.7	10.1
CCCn1c(SCC(=O)Nc2ccc(C(C)=O)cc2)nc2c1c(=O)n(C)c(=O)n2C	.	.	14.4	.	.	9.5
O=C(Nc1ccc(Cl)c(C(F)(F)F)c1)NC1CC2CCCC(C1)N2Cc1ccccc1 (stereo unspecified)	-6.7	-3.5	-122.6	-9.2	0.9	50.8*
O=C(NCc1ccco1)c1cc2ccccc2c(=O)o1	78.6*	-4.7	1.1	-14.7	1.3	18.6
Cc1ccc(CNc2c(-c3ccco3)nc3cnccn23)cc1	.	.	-47.4	.	.	.
Oc1ccc(Cn2c(-c3ccc(O)cc3)nc3ccccc32)cc1	.	.	20.6	.	.	46.6*
COc1ccc2oc(=O)c(-c3csc(Nc4cccc(O)c4)n3)cc2c1	50.0	-10.4	-48.4	-2.0	1.1	31.5
CN(C(=O)[C@H]1C[C@@H](c2ccc(F)cc2)NS(=O)(=O)N1C)C1CCCCC1	.	.	-72.1	.	.	.

Source: PubChem (several laboratories)
